The whole screen tested about 2,100 compounds, of which about 770 (37%) were called active.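 The calls were made as follows: active = by-eye trace score of 1 for enhancers or -1 for inhibitors, so actives lie on both sides (some results past the limit were not filed as active); inactive = score 0, or 3 fluorescent, or 4 baseline rise.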 The list shows a part of the results.

Chain of G protein-activated inward rectifier potassium channel 2 (Homo sapiens) + G protein-activated inward rectifier potassium channel 1 (Homo sapiens) (P48051 whole entry, looked up): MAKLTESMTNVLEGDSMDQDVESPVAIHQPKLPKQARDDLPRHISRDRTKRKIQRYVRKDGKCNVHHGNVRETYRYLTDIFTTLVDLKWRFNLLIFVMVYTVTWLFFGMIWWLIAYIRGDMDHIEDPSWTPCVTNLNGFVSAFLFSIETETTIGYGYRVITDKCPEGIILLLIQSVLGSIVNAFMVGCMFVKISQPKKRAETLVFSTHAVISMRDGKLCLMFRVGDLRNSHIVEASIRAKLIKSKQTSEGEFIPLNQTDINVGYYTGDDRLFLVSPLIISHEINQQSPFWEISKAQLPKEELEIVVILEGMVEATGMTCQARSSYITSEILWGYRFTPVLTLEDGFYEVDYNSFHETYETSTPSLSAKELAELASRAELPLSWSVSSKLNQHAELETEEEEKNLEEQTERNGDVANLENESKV
Chain of G protein-activated inward rectifier potassium channel 2 (Homo sapiens) + G protein-activated inward rectifier potassium channel 1 (Homo sapiens) (P48549 whole entry, looked up): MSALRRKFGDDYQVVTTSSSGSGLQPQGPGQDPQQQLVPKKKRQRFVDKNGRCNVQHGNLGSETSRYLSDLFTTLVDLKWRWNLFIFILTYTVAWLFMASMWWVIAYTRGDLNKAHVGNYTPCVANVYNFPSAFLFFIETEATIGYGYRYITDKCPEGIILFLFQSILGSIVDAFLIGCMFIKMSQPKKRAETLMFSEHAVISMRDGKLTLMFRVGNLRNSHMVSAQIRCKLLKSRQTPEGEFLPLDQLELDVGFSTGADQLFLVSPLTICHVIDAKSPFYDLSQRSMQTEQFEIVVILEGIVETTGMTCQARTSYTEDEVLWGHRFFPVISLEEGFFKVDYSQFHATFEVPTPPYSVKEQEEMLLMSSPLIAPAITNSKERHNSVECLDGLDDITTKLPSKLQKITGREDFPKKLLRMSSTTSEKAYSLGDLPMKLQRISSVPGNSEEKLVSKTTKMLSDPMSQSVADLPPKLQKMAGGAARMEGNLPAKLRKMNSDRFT

This assay addresses G protein-activated inward rectifier potassium channel 2 (Homo sapiens) + G protein-activated inward rectifier potassium channel 1 (Homo sapiens) (UniProt P48051+P48549). Put plainly: GIRK1/2 thallium flux modulators, retest, confirmation, cell-based, HEK293 rmGlu8/hGIRK1/2, FluoZin-2 (AID 623911). The settings on record: HEK293 rmGlu8/hGIRK1/2, thallium flux FluoZin-2; actives lie on both sides; glutamate co-added at its EC20 level.
Take `CCCCN(CCCC)c1nc2ccccc2nc1C(C#N)C(=O)NCCCOC` (stereo not given): the manual score was 3 (inactive).

Turning to `Cc1ccc(C2C3=C(NCCN=C3c3ccccc3)C(=O)N2c2ccccc2)cc1` (stereo not given), the manual score was -1 (active).

As to `SC(COCc1ccccc1)CN1CCN(Cc2ccc3c(c2)OCO3)CC1` (stereo not given), the manual score is -0.5 (inactive).

Regarding `CCOc1ccccc1Cn1c(=O)oc2ccc(C)cc21`, the manual score was -1 (active).

As for `COc1c2occc2c(OC)c2c(=O)cc(C(F)(F)F)oc12`, the manual score was 0 (inactive).

Take `CN(C)/C=C/C(=O)/C=C/c1cn(-c2ncc(C(F)(F)F)cc2Cl)c2ccccc12`: the manual score was 0 (inactive).

For the molecule `CCCCCCn1cnc2c(c1=O)c1nc3ccccc3nc1n2/N=C/c1ccco1`, the manual score is 0 (inactive).

Regarding `Cc1ccnc(NC(=S)NC(=O)c2cccs2)c1`, the manual score is 1 (active).

In the case of `Cc1ccccc1NC(=S)NC(=O)c1cncc(Br)c1`, the manual score was 1 (active).

In the case of `CCCCCCn1c(=O)[nH]c2nc3cc(N)ccc3nc2c1=O`, the manual score was 3 (inactive).

Take `O=C(Nc1ccc2c(c1)OCCO2)NC12CC3CC(CC(C3)C1)C2`: the manual score was 1 (active).

Take `COc1cc(CNCCc2c[nH]c3ccccc23)ccc1OCc1ccc(F)cc1`: the manual score is -1 (active).

Regarding `CCOC(=O)c1cc(-c2ccc(Cl)cc2)nc2c1c(C)nn2CCC#N`, the manual score was 0 (inactive).

Turning to `COC(=O)C1=NN(C(=O)c2ccc(C)cc2)C(O)(c2ccc(Cl)cc2)C1` (stereo not given), the manual score is 1 (active).

As to `Cc1cc2c(cc1C)NC(c1c(C)n(C)n(-c3ccccc3)c1=O)C1=C(CC(C)(C)CC1=O)N2` (stereo not given), the manual score was 3 (inactive).

For `CN(C)S(=O)(=O)c1ccc(C(=O)Nc2nnc(-c3ccc4c(c3)CCCC4)o2)cc1`, the manual score was 0 (inactive).

With `Cn1c(-c2ccc(-c3ccccc3)cc2)c[nH]c1=S`, the manual score was 0 (inactive).

Turning to `Cc1cc(NC(=O)CSc2nc(C3CC3)nc3sc(C)c(C)c23)no1`, the manual score is 1 (active).

With `CC(C)(C)C1CCc2[nH]nc(C(=O)O)c2C1` (stereo not given), the manual score is 0.5 (inactive).

Turning to `CN(C(=O)c1cccnc1)c1nnc(-c2cnccn2)s1`, the manual score was 0 (inactive).

Consider `CCCOc1cccc(-c2cc(-c3n[nH]c(=S)n3CC)c3ccccc3n2)c1`, for which the manual score was 0 (inactive).

With `O=C(Nc1ccc2oc(-c3ccncc3)nc2c1)c1c(F)c(F)c(F)c(F)c1F`, the manual score was 0 (inactive).

Turning to `S=c1[nH]nc(-c2ccco2)n1/N=C/c1cccc(Cl)c1Cl`, the manual score was 0 (inactive).

Consider `CCC(C)n1c(=S)[nH]c2c(sc3ccc([N+](=O)[O-])cc32)c1=O` (stereo not given), for which the manual score was 1 (active).

As to `Cc1ccccc1-n1nnc2c(=O)oc3ccccc3c21`, the manual score is 0 (inactive).

In the case of `Nc1nc(Nc2ccccc2)nc(NCc2ccco2)c1[N+](=O)[O-]`, the manual score was 0 (inactive).

On to `CCOC(=O)/C(C#N)=C/C1=C(N2CCCC2)CC(C)(C)OC1`, for which the manual score was 0 (inactive).

Regarding `CCN(c1ccc2c(c1)OCO2)S(=O)(=O)c1cc(Br)cc2c1N(C(=O)C1CC1)CC2`, the manual score is -1 (active).

Consider `O=C(NNC(=S)Nc1ccccc1)c1cccc(Br)c1`, for which the manual score was 0 (inactive).

On to `CSc1cccc(NC(=O)CN(c2ccc(C)cc2C)S(C)(=O)=O)c1`, for which the manual score was 1 (active).

Consider `CCCCn1c(-c2csc3c2CCC(C)C3)n[nH]c1=S` (stereo not given), for which the manual score is 0 (inactive).

For `O=c1c2ccc(Cl)cc2nc(-c2cccc(C(F)(F)F)c2)n1O`, the manual score is 1 (active).

As for `Cc1ccccc1NC(=S)NC(=O)c1cc(-c2ccccc2)nc2ccccc12`, the manual score was 0 (inactive).

In the case of `Cc1cccc(N=C2NC(=O)/C(=C/C=C/c3ccco3)S2)c1C`, the manual score is 1 (active).

In the case of `CCOC(=O)C1=C(C)Nc2nnnn2C1c1ccccc1Cl` (stereo not given), the manual score was -1 (active).

Regarding `O=C(c1ccc(-c2ccccc2)cc1)N1CCN(c2ncccn2)CC1`, the manual score was 0 (inactive).

Consider `CC(C)c1nc(=S)c2ccccc2[nH]1`, for which the manual score was 1 (active).

On to `Cc1cc(C)c(NC(=O)c2ccc(S(=O)(=O)N(C)C)cc2)c(C)n1`, for which the manual score was 0 (inactive).

As for `Cc1ccc(C(=O)NNC(=S)NC(=O)COc2ccccc2)cc1`, the manual score is 1 (active).

Consider `CCCCn1c(-c2csc(C(C)C)c2)n[nH]c1=S`, for which the manual score was 0 (inactive).

Consider `COc1ccc(NC(=O)Nc2ccccc2OC)cc1`, for which the manual score was 0 (inactive).

As to `CN1/C(=C\C=C2/C(=O)Oc3ccccc3C2=O)C(C)(C)c2ccccc21`, the manual score was 3 (inactive).

For `S=C(Nc1cccc(Cl)c1)Nc1ccccc1Oc1ccccc1`, the manual score was 1 (active).

`C=CCOc1ccc(/C(O)=C2/C(=O)C(=O)N(CCCN3CCOCC3)C2c2ccccc2)cc1` (stereo not given): the manual score was 0 (inactive).

With `CCNc1ccc2noc3c2c1C(=O)c1ccccc1-3`, the manual score is 0 (inactive).

For the molecule `Cc1ccc2cccc(NC(=S)NC(=O)c3ccnn3C)c2n1`, the manual score is 0 (inactive).

For `COC(=O)c1ccccc1NC(=S)NC(=O)COc1ccccc1`, the manual score was 1 (active).

As to `Cc1ccc(N=Cc2cc3c(cc2O)OC(N)=C(C#N)C3c2ccccc2)cc1` (stereo not given), the manual score is 0 (inactive).

Regarding `CCCCn1c(=O)[nH]c2nc3cc(N)ccc3nc2c1=O`, the manual score was 3 (inactive).

Take `CC1(C)CC(c2nc(-c3ccc(Br)cc3)cs2)CCS1` (stereo not given): the manual score is 0 (inactive).

For the molecule `Cc1cc(C)c(-n2c(C)cc(/C=C3/NC(=O)NC3=O)c2C)c(C)c1`, the manual score is -1 (active).

With `CCCCCn1nc(-c2ccccc2)c2nc3ccccc3nc21`, the manual score is 3 (inactive).

As for `O=C(NCCSc1c[nH]c2ccccc12)c1ccco1`, the manual score was 0 (inactive).

On to `O=C1Nc2ccccc2C12OCC1(CO2)COC2(OC1)C(=O)Nc1ccccc12` (stereo not given), for which the manual score is 0 (inactive).

As to `N#CCCn1nc(-c2ccc(Cl)cc2)cc1Nc1ccccc1NC(=O)C(F)(F)F`, the manual score was 1 (active).

With `COc1ccc(-c2nn(-c3ccccc3)cc2/C=N/n2cnnc2)cc1OC`, the manual score is 0 (inactive).

On to `COc1cc(OC)cc(-c2nnc(Nc3nc4c(F)cccc4s3)o2)c1`, for which the manual score is 0 (inactive).

Take `CN(C)Cc1c(O)c(Cl)cc2c3c(c(=O)oc12)CCCC3`: the manual score was 0 (inactive).

For the molecule `CSc1cccc(NC(=O)COc2ccccc2)c1`, the manual score was 1 (active).

Regarding `COC(=O)c1c(NC(=S)Nc2ccc(F)cc2[N+](=O)[O-])sc2c1CCCCC2`, the manual score was 0 (inactive).

Take `CC(=O)C1=C(C)NC(SCC(=O)c2ccc(Cl)cc2Cl)=C(C#N)C1c1ccco1` (stereo not given): the manual score was -1 (active).

For the molecule `CCOC(=O)C1=C(CC)Nc2ccccc2N=C1NC(=O)c1ccc(S(=O)(=O)N(C)C)cc1`, the manual score was 0 (inactive).

On to `CC12CC3(C)CC(C)(C1)CC(C(=O)NC(=S)N1CCOCC1)(C2)C3`, for which the manual score is 1 (active).

Take `COc1ccc(-n2c(=O)[nH]cc(C(=O)Nc3ccc(NC(C)=O)cc3)c2=O)cc1`: the manual score was 0 (inactive).

`O=S(=O)(c1ccccc1)N1CCN(C(=S)Nc2ccc(F)cc2)CC1`: the manual score was 0 (inactive).

On to `Cc1ccccc1-n1c(SCc2ccccn2)nc2n[nH]c(C)c2c1=N`, for which the manual score was 0 (inactive).

With `C/C(CC(=O)NC(C)C)=N\NC(=O)COc1cc(C)c(Br)cc1Br`, the manual score is 1 (active).

Consider `CC1CCC(n2c(=S)[nH]c3ccccc3c2=O)CC1` (stereo not given), for which the manual score is 0.5 (inactive).

Turning to `CC(CCc1ccccc1)NC(=O)N1CCOCC1` (stereo not given), the manual score was 0 (inactive).

On to `CCNC(=S)Nc1nc2c(cc1C(=O)OCC)CCCC2`, for which the manual score is 1 (active).

Consider `CCN(CC)S(=O)(=O)c1cccc(-c2n[nH]c(=S)n2/N=C/c2ccc(C(=O)OC)cc2)c1`, for which the manual score is 0 (inactive).

In the case of `CC(C)Sc1oc(-c2ccco2)nc1S(=O)(=O)c1ccccc1`, the manual score is -1 (active).

As to `CN(C)S(=O)(=O)c1cccc(NC(=O)Cc2ccc(Cl)cc2)c1`, the manual score was 1 (active).

Take `CSC1=NSC2=NC(=O)/C(=C/c3coc4ccccc4c3=O)C(=N)N12`: the manual score was 3 (inactive).

Consider `Cc1ccc(C(=O)CC(=O)c2cc(Cl)ccc2O)cc1`, for which the manual score was 0 (inactive).

For `O=C(NC(=S)Nc1nc2ccccc2s1)c1cccs1`, the manual score was 0.5 (inactive).

As for `COc1ccc(-c2onc(C)c2-c2ccc(C(=O)OC(C)C)o2)c(O)c1`, the manual score is 0 (inactive).

As for `Fc1cccc(/C=N/NC(=S)Nc2ccccc2Cl)c1`, the manual score is 0.5 (inactive).

With `CC(c1ccco1)N(C(=O)c1ccccc1NS(=O)(=O)c1cc([N+](=O)[O-])ccc1Cl)c1ccccn1` (stereo not given), the manual score is 0 (inactive).

On to `Cc1onc(-c2ccccc2)c1C(=O)NC(=S)Nc1sc2c(c1C#N)CCCC2`, for which the manual score was 1 (active).

For the molecule `COc1ccccc1CNC(=O)c1c(N)n(CCCN2CCOCC2)c2nc3ccccc3nc12`, the manual score was 0 (inactive).

On to `CCc1c(C)nc(SCC(=O)N2CCc3ccccc32)[nH]c1=O`, for which the manual score was 3 (inactive).

Regarding `CC1CC(=S)Nc2ccccc2N1Cc1ccccc1` (stereo not given), the manual score was 0 (inactive).

On to `Cc1ccccc1CNC(=O)Nc1cccs1`, for which the manual score was 1 (active).

For the molecule `C#CC(CO)N(CCN(Cc1ccccc1)C(C#C)CO)Cc1ccccc1` (stereo not given), the manual score was -1 (active).

Turning to `CCSc1nc(-c2ccccc2)c(C#N)c(=O)[nH]1`, the manual score was 0 (inactive).

Consider `O=C(N/N=C/c1ccc(Sc2ccccn2)o1)c1cc2ccccc2cc1O`, for which the manual score is 1 (active).

With `Cc1ccc2oc(=O)c3cnn(CC(=O)N4CCc5ccccc5C4)c3c2c1`, the manual score is 0 (inactive).

`Cc1cccc(NC(=S)NNC(=O)c2csc3c2CCC(C)C3)c1` (stereo not given): the manual score is 1 (active).

Take `CC(C)(C)S(=O)(=O)c1ccc(S(=O)(=O)C(C)(C)C)s1`: the manual score is 0 (inactive).

Turning to `CCCN(CCC)CCCOC(=O)c1ccc(Cl)cc1Cl`, the manual score is -1 (active).

For the molecule `CCN(CC)C(=S)NC(=O)c1ccc(Cl)cc1Cl`, the manual score is 1 (active).

In the case of `S=C1NC(c2ccccc2)=NCN1c1ccc(Cl)cc1`, the manual score is 0.5 (inactive).

On to `OC(CNCC1CCCO1)Cn1c2ccc(Br)cc2c2cc(Br)ccc21` (stereo not given), for which the manual score was 0 (inactive).

For the molecule `CCc1cc(C(=O)NNC(=S)Nc2ccccc2C)cs1`, the manual score was 0 (inactive).

Regarding `S=C(NCc1ccco1)N/N=C/c1ccc(Cl)cc1`, the manual score was 0 (inactive).

Turning to `Fc1cccc2sc(Nc3nc4ccccc4s3)nc12`, the manual score was 0 (inactive).

For `O=C(COc1ccccc1Cl)NC(=S)N1CCc2ccccc21`, the manual score was 1 (active).

As for `O=C1/C(=C/c2ccc(N3CCCC3)cc2)NC(=S)N1C1CC1`, the manual score is 3 (inactive).

For `O=C(COc1ccc(Br)cc1Cl)NC(=S)N1CCc2ccccc21`, the manual score was 0.5 (inactive).

`CCOC(=O)c1c(-c2ccc(C)o2)csc1NC(=S)NC(=O)c1cccs1`: the manual score was 0 (inactive).

For `O=C(COc1ccccc1)NC(=S)N1CCc2ccccc21`, the manual score is 1 (active).

For `O=C(Nc1nnc(-c2ccc3c(c2)CCCC3)o1)c1ccccc1`, the manual score was 1 (active).

As for `CCCCCc1nnc(NC(=O)Cc2cccs2)s1`, the manual score is 0 (inactive).

Regarding `CC12CC3CC(C)(C1)CC(C(=O)NC(=S)N1CCCCC1)(C3)C2`, the manual score is 1 (active).
